Experimental data reported in PubChem BioAssay AID1159580 (chemical genetic matrix, 2015).
Out of some 5,500 compounds screened, about 2,000 (36%) were called active. About 18% were inconclusive and are not listed. Cut-off read from the data, not from the text of the source: active = normalized growth mostly below about 0.91 (no sharp cut-off); inconclusive = no clear call, values can overlap the other calls; inactive = mostly above about 0.92. This is one part of the list.

Experiment: chemical genetic growth profiling, strain panel (AID 1159580);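 note: tested at 20 µM; growth read once vehicle control cultures reached saturation at 30 °C; 1 = growth at the plate median or of vehicle wells; lower values mean less growth of the strain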
Conditions: growth OD

Measured: normalized growth

C[CH2][Hg][S]c1ccccc1C(=O)O
active: S. cerevisiae deletion strains, locus YJR075W, strain HOC1, active compounds read low 0.0601 | S. cerevisiae deletion strains, locus YKL009W, strain mrt4, active compounds read low 0.078 | S. cerevisiae deletion strains, locus YKL068W, active compounds read low 0.0532 | S. cerevisiae deletion strains, locus YKL085W, strain MDH1 (second series), active compounds read low 0.0507 | S. cerevisiae deletion strains, locus YKL085W, strain MDH1, active compounds read low 0.0507 | S. cerevisiae deletion strains, locus YKL160W, strain elf1, active compounds read low 0.0622 | S. cerevisiae deletion strains, locus YKL190W, strain CNB1, active compounds read low 0.0466 | S. cerevisiae deletion strains, locus YKR001C, strain vps1, active compounds read low 0.0606 | S. cerevisiae deletion strains, locus YKR026C, strain gcn3, active compounds read low 0.0601 | S. cerevisiae deletion strains, locus YKR091W, strain srl3, active compounds read low 0.0575 | S. cerevisiae deletion strains, locus YLL001W, strain dnm1, active compounds read low 0.058 | S. cerevisiae deletion strains, locus YLL026W, active compounds read low 0.0549 | S. cerevisiae deletion strains, locus YLL041C, strain sdh2, active compounds read low 0.0553 | S. cerevisiae deletion strains, locus YLR027C, strain aat2, active compounds read low 0.0538 | S. cerevisiae deletion strains, locus YLR039C, strain RIC1, active compounds read low 0.0815 | S. cerevisiae deletion strains, locus YLR058C, strain SHM2, active compounds read low 0.0473 | S. cerevisiae deletion strains, locus YLR102C, strain apc9, active compounds read low 0.0603 | S. cerevisiae deletion strains, locus YLR113W, strain HOG1, active compounds read low 0.153 | S. cerevisiae deletion strains, locus YLR221C, strain rsa3, active compounds read low 0.0597 | S. cerevisiae deletion strains, locus YLR258W, strain gsy2, active compounds read low 0.0592 | S. cerevisiae deletion strains, locus YLR262C, strain YPT6 (second series), active compounds read low 0.0742 | S. cerevisiae deletion strains, locus YLR262C, strain YPT6, active compounds read low 0.105 | S. cerevisiae deletion strains, locus YLR268W, strain sec22, active compounds read low 0.0621 | S. cerevisiae deletion strains, locus YLR320W, strain mms22, active compounds read low 0.0814 | S. cerevisiae deletion strains, locus YLR330W, strain CHS5, active compounds read low 0.0525 | S. cerevisiae deletion strains, locus YLR342W, strain FKS1 (second series), active compounds read low 0.0638 | S. cerevisiae deletion strains, locus YLR342W, strain FKS1, active compounds read low 0.0616 | S. cerevisiae deletion strains, locus YLR357W, strain rsc2, active compounds read low 0.112 | S. cerevisiae deletion strains, locus YLR370C, strain arc18, active compounds read low 0.0588 | S. cerevisiae deletion strains, locus YLR371W, strain rom2, active compounds read low 0.0587 | S. cerevisiae deletion strains, locus YLR384C, strain iki3, active compounds read low 0.0582 | S. cerevisiae deletion strains, locus YLR418C, strain cdc73, active compounds read low 0.0891 | S. cerevisiae deletion strains, locus YML016C, strain PPZ1, active compounds read low 0.0465 | S. cerevisiae deletion strains, locus YML032C, strain rad52, active compounds read low 0.0656 | S. cerevisiae deletion strains, locus YML120C, strain ndi1, active compounds read low 0.0572 | S. cerevisiae deletion strains, locus YML124C, strain tub3, active compounds read low 0.0558 | S. cerevisiae deletion strains, locus YMR058W, strain fet3, active compounds read low 0.0565 | S. cerevisiae deletion strains, locus YMR078C, strain ctf18, active compounds read low 0.0699 | S. cerevisiae deletion strains, locus YMR125W, strain sto1, active compounds read low 0.0708 | S. cerevisiae deletion strains, locus YMR129W, active compounds read low 0.0561 | S. cerevisiae deletion strains, locus YMR205C, strain PFK2, active compounds read low 0.0823 | S. cerevisiae deletion strains, locus YMR223W, strain ubp8, active compounds read low 0.0597 | S. cerevisiae deletion strains, locus YMR231W, strain pep5, active compounds read low 0.0664 | S. cerevisiae deletion strains, locus YMR263W, strain SAP30, active compounds read low 0.0559 | S. cerevisiae deletion strains, locus YMR307W, strain GAS1, active compounds read low 0.0969 | S. cerevisiae deletion strains, locus YNL067W, strain RPL9B, active compounds read low 0.0481 | S. cerevisiae deletion strains, locus YNL071W, strain lat1, active compounds read low 0.0589 | S. cerevisiae deletion strains, locus YNL128W, strain TEP1, active compounds read low 0.0596 | S. cerevisiae deletion strains, locus YNL153C, strain GIM3, active compounds read low 0.0483 | S. cerevisiae deletion strains, locus YNL183C, strain NPR1, active compounds read low 0.004 | S. cerevisiae deletion strains, locus YNL209W, strain ssb2, active compounds read low 0.057 | S. cerevisiae deletion strains, locus YNL233W, strain BNI4, active compounds read low 0.0515 | S. cerevisiae deletion strains, locus YNL248C, strain rpa49, active compounds read low 0.0737 | S. cerevisiae deletion strains, locus YNL250W, strain rad50, active compounds read low 0.0619 | S. cerevisiae deletion strains, locus YNL271C, strain bni1, active compounds read low 0.0596 | S. cerevisiae deletion strains, locus YNL298W, strain CLA4, active compounds read low 0.0571 | S. cerevisiae deletion strains, locus YNL307C, strain MCK1, active compounds read low 0.0641 | S. cerevisiae deletion strains, locus YNL322C, strain KRE1 (second series), active compounds read low 0.0632 | S. cerevisiae deletion strains, locus YNL322C, strain KRE1, active compounds read low 0.0468 | S. cerevisiae deletion strains, locus YNR049C, strain mso1, active compounds read low 0.0543 | S. cerevisiae deletion strains, locus YNR052C, strain pop2, active compounds read low 0.061 | S. cerevisiae deletion strains, locus YOL006C, strain TOP1, active compounds read low 0.0904 | S. cerevisiae deletion strains, locus YOL012C, strain htz1 0.178 | S. cerevisiae deletion strains, locus YOL147C, strain pex11, active compounds read low 0.0589 | S. cerevisiae deletion strains, locus YOR001W, strain rrp6, active compounds read low 0.0639 | S. cerevisiae deletion strains, locus YOR061W, strain CKA2, active compounds read low 0.0446 | S. cerevisiae deletion strains, locus YOR069W, strain VPS5, active compounds read low 0.0457 | S. cerevisiae deletion strains, locus YOR070C, strain gyp1, active compounds read low 0.0575 | S. cerevisiae deletion strains, locus YOR080W, strain dia2, active compounds read low 0.0641 | S. cerevisiae deletion strains, locus YOR083W, strain WHI5, active compounds read low 0.0608 | S. cerevisiae deletion strains, locus YOR106W, strain vam3, active compounds read low 0.0597 | S. cerevisiae deletion strains, locus YOR136W, strain idh2, active compounds read low 0.0686 | S. cerevisiae deletion strains, locus YOR144C, strain elg1, active compounds read low 0.0566 | S. cerevisiae deletion strains, locus YOR184W, strain ser1, active compounds read low 0.065 | S. cerevisiae deletion strains, locus YOR231W, strain MKK1, active compounds read low 0.125 | S. cerevisiae deletion strains, locus YOR265W, strain rbl2, active compounds read low 0.0558 | S. cerevisiae deletion strains, locus YOR270C, strain vph1, active compounds read low 0.0908 | S. cerevisiae deletion strains, locus YOR290C, strain snf2, active compounds read low 0.0723 | S. cerevisiae deletion strains, locus YOR316C, strain cot1, active compounds read low 0.0555 | S. cerevisiae deletion strains, locus YPL051W, strain arl3, active compounds read low 0.0607 | S. cerevisiae deletion strains, locus YPL055C, strain LGE1, active compounds read low 0.0725 | S. cerevisiae deletion strains, locus YPL078C, strain atp4, active compounds read low 0.0632 | S. cerevisiae deletion strains, locus YPL106C, strain sse1, active compounds read low 0.0983 | S. cerevisiae deletion strains, locus YPL240C, strain hsp82, active compounds read low 0.0533 | S. cerevisiae deletion strains, locus YPL241C, strain CIN2, active compounds read low 0.0538 | S. cerevisiae deletion strains, locus YPL256C, strain CLN2, active compounds read low 0.135 | S. cerevisiae deletion strains, locus YPR119W, strain clb2, active compounds read low 0.0599 | S. cerevisiae deletion strains, locus YPR141C, strain kar3, active compounds read low 0.0633 | S. cerevisiae deletion strains, locus YPR163C, strain tif3, active compounds read low 0.0679 | S. cerevisiae deletion strains, locus YPR167C, strain met16, active compounds read low 0.0597 | S. cerevisiae deletion strains, strain wtn01, active compounds read low 0.0565 | S. cerevisiae strains, strain wild type, active compounds read low 0.0464
